Records with an inconclusive call do not appear. Where a call stands in place of a potency, no number is given. The source made the active and inactive calls. Calls come from the whole dose curve; as a rule, active = well fitted curve in the direction sought with a large enough effect; inconclusive = small, poorly fitted or top-dose-only effect, or another doubt; inactive = no such curve, though single readings can be large; an effect the other way counts as inactive or inconclusive.
Columns and labels:
[1] = Tertiary RLuc qRT-PCR qHTS assay for Zika virus inhibitors (AID 1347169); note: nearly all actives have a fitted effect of over 55% in size; note: potency is the fitted concentration of half-maximal effect
Summary of the method: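 Orthogonal cell-based infection assay using recombinant ZIKV-RLuc (Cambodian) in Vero cells; compound added prior to virus at MOI 1-2. Incubation lasts 48-72 hrs at 37 degrees C before live-cell Renilla substrate is added and luminescence measured.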

[2] = HepG2 cells viability qHTS for Zika virus inhibitors (AID 1347168)
Summary of the method: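 Luminescent ATP readout (CellTiter Glo) after 30 min at 37 degrees C gives viability; cells in DMEM + 4% FBS were treated 24 to 48 hours with compound, following overnight attachment.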

[3] = OV-KATE Cancer Cell Toxicity qHTS against the NCATS CANVASS Library (AID 1347345); conditions: OV-KATE cells viability, CellTiter-Glo luminescence, 72 h; note: potency is the fitted concentration of half-maximal effect
Summary of the method: (§1)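 1000 cells/well seeded and rested 4 h at 37 °C before pin transfer of compounds in an 11-pnt series. Exposure 72 h at 37 °C/5% CO2; viability by CellTiter-Glo luminescence after 15 min at room temperature.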

[4] = HPAF-II Cancer Cell Toxicity qHTS against the NCATS CANVASS Library (AID 1347346); conditions: HPAF-II viability, CellTiter-Glo ATP luminescence, 72 h; note: potency is the fitted concentration of half-maximal effect; nearly all actives have a fitted effect of over 55% in size
Summary of the method: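 First, HPAF-II cells are plated (1000 cells/well) and held 4 h at 37 degrees C. Next, compounds are pin-transferred as an 11-point series. After 72 h, CellTiter-Glo is added and luminescence measured.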

[5] = UWB1.289 Cancer Cell Toxicity qHTS against the NCATS CANVASS Library (AID 1347347); conditions: UWB1.289 viability, CellTiter-Glo luminescence, 72 h; note: potency is the fitted concentration of half-maximal effect; nearly all actives have a fitted effect of over 60% in size
Summary of the method: as §1

[6] = OV-SAHO Cancer Cell Toxicity qHTS against the NCATS CANVASS Library (AID 1347348); conditions: OV-SAHO viability, CellTiter-Glo luminescence, 72 h; note: potency is the fitted concentration of half-maximal effect; nearly all actives have a fitted effect of over 55% in size
Summary of the method: as §1

[7] = Panc-1005 Cancer Cell Toxicity qHTS against the NCATS CANVASS Library (AID 1347349); conditions: Panc-1005 viability, CellTiter-Glo luminescence, 72 h; note: potency is the fitted concentration of half-maximal effect; nearly all actives have a fitted effect of over 60% in size
Summary of the method: as §1

[8] = U-118MG Cancer Cell Toxicity qHTS against the NCATS CANVASS Library (AID 1347351); conditions: U-118MG viability, CellTiter-Glo luminescence, 72 h; note: potency is the fitted concentration of half-maximal effect
Summary of the method: as §1

[9] = COV-362 Cancer Cell Toxicity qHTS against the NCATS CANVASS Library (AID 1347352); conditions: COV-362 viability, CellTiter-Glo luminescence, 72 h; note: potency is the fitted concentration of half-maximal effect
Summary of the method: (§2)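 First, 1000 cells go into each well and rest for 4 hours. Next, an 11-point dilution range is pinned in. Plates then incubate 72 hours before CellTiter-Glo addition and luminescence reading.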

[10] = A2780 Cisplatin Sensitive Ovarian Cancer Cell Toxicity qHTS against the NCATS CANVASS Library (AID 1347353); conditions: A2780 ovarian cancer viability, ATPLite luminescence, 72 h; note: potency is the fitted concentration of half-maximal effect; nearly all actives have a fitted effect of over 60% in size
Summary of the method: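 Cells are plated at 750 per well and rest for 4 hours. Compounds are added across eleven concentrations, and incubated 72 hours before ATP is quantified by luminescence.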

[11] = HEK-293 Cancer Cell Toxicity qHTS against the NCATS CANVASS Library (AID 1347355); conditions: HEK-293 viability, CellTiter-Glo luminescence, 72 h; note: potency is the fitted concentration of half-maximal effect; nearly all actives have a fitted effect of over 65% in size
Summary of the method: as §2

[12] = HPAF-II 24hr Apoptosis Induction qHTS against the NCATS CANVASS Library (AID 1347356)
Summary of the method: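 Cells seeded at 500 per well, then compounds pin-transferred in an 11-point concentration series. After 24 hours at 37 degrees C, Caspase-Glo 3/7 was added and luminescence measured following 15 min at room temperature.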

[13] = HEK293 18hr Apoptosis Induction qHTS against the NCATS CANVASS Library (AID 1347357)
Summary of the method: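 Luminescent caspase-3/7 signal is measured in HEK293 cells exposed for 18 hours to an 11-point concentration series; doxorubicin serves as the plate control.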

[14] = HPAF-II 12hr Apoptosis Induction qHTS against the NCATS CANVASS Library (AID 1347358)
Summary of the method: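 Cells plated at 500 per well are dosed with compound and incubated 12 hours at 37 degrees C. Caspase-Glo 3/7 reagent is added and, after 15 min at room temperature, luminescence proportional to caspase activity is measured.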

[15] = HEK293 24hr Apoptosis Induction qHTS against the NCATS CANVASS Library (AID 1347359)
Summary of the method: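 Caspase-3/7 activation measured as luminescence from the DEVD-based Caspase-Glo reagent, 15 min at room temperature, following 24-hour compound treatment of HEK293 cells.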

[16] = HPAF-II 18hr Apoptosis Induction qHTS against the NCATS CANVASS Library (AID 1347360)
Summary of the method: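 Apoptosis was scored as caspase-3/7 activity in HPAF-II pancreatic cancer cells treated 18 hours with an 11-point concentration series.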

[17] = HEK293 12hr Apoptosis Induction qHTS against the NCATS CANVASS Library (AID 1347361)
Summary of the method: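 Apoptosis in HEK293 was scored as caspase-3/7 luminescence following 12 h treatment with a compound concentration series in qHTS format.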

[18] = test system: NAD(P)H diaphorase (Clostridium kluyveri); test: Diaphorse counterscreen qHTS: Assay Interference Panel against the NCATS CANVASS Library (AID 1347362)
Summary of the method: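 Counterscreen for coupling-enzyme interference: resorufin fluorescence from resazurin/NADH turnover, read after 5 min at room temperature. Compounds were tested over an 11-point series after 15 min dark preincubation with diaphorase in PBS-Tween.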

[19] = biological target: Luciferin 4-monooxygenase (Photinus pyralis) (UniProt P08659); test: Firefly luciferase counterscreen qHTS: Assay Interference Panel against the NCATS CANVASS Library (AID 1347363); note: series mostly up to about 57 µM
Sequence of Luciferin 4-monooxygenase (Photinus pyralis) (P08659 whole entry, looked up): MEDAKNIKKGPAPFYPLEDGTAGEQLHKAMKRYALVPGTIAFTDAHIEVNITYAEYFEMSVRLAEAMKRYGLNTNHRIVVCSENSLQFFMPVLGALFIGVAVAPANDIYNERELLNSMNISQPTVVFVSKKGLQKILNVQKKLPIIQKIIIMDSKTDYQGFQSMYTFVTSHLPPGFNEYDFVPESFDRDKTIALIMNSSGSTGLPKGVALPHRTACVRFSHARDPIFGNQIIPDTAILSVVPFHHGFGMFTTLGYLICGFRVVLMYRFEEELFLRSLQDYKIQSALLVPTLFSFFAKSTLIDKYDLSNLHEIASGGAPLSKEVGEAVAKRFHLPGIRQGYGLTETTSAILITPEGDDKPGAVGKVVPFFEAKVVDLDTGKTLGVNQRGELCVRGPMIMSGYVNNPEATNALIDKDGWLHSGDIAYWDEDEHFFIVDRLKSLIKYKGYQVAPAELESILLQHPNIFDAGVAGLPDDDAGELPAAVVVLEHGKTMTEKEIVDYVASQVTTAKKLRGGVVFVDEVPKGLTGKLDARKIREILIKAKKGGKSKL
Summary of the method: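 Luminescence inhibition readout: compounds (11-point qHTS) sat 15 min at room temperature with substrate mix (0.013 mM luciferin and ATP), then firefly luciferase was added and signal read 5 min later.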

[20] = KB-8-5-11 Cancer Cell Toxicity qHTS against the NCATS CANVASS Library (AID 1347364); conditions: KB-8-5-11 MDR cells viability, CellTiter-Glo, 72 h; note: potency is the fitted concentration of half-maximal effect; nearly all actives have a fitted effect of over 75% in size
Summary of the method: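 Terse: KB-8-5-11, 500 cells/well, 72 hr, 37C/5% CO2, 11-pt titration, CellTiter-Glo readout; confirmatory runs ± 1uM tariquidar in medium.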

## O=S(=O)(c1ccccc1)c1cnc2c(N3CCNCC3)cccc2c1
[1]
  Potency: inactive

## Cc1cc(=O)oc2c(C=O)c(O)ccc12
[1]
  Potency: inactive

## N#CC(c1ccnc(OCc2ccc(CN3CCOCC3)cc2)n1)c1nc2ccccc2s1 (configuration not stated)
[2]
  outcome: inactive

## COc1ccc(C(=O)n2c(C)c(Cc3cccc(O[C@@H](C)C(=O)O)c3)c3cc(OC(F)(F)F)ccc32)cc1
[2]
  outcome: inactive

## O=C(O)Cc1ccc2oc(-c3ccc(NC(=O)/C=C/c4ccc(Br)cc4)c(F)c3)nc2c1
[2]
  outcome: inactive
[1]
  Potency: inactive

## C=C1C(=O)O[C@H]2C1[C@H](OC(=O)/C(=C/CO)COC(=O)/C(C)=C/CO)CC(=C)[C@@H]1CC(=O)[C@@H](C)[C@@H]12 (some centres not stated)
[1]
  Potency: inactive

## C=C1C(=O)O[C@H]2[C@H]1CC/C(C)=C/CC[C@@]1(C)O[C@@H]21
[3]
  Potency: 6.66 µM (active)
[4]
  Potency: 21.1 µM (active)
[5]
  Potency: 11.8 µM (active)
[6]
  Potency: 7.47 µM (active)
[7]
  Potency: 6.68 µM (active)
[8]
  Potency: 6.68 µM (active)
[9]
  Potency: 18.8 µM (active)
[10]
  Potency: 2.96 µM (active)
[11]
  Potency: 7.43 µM (active)
[12]
  outcome: inactive
[13]
  outcome: inactive
[14]
  outcome: inactive
[15]
  outcome: inactive
[16]
  outcome: inactive
[17]
  outcome: inactive
[18]
  outcome: inactive
[19]
  outcome: inactive
[20]
  Potency: 16.6 µM (active)

## O=C(Nc1ccc(S(=O)(=O)Nc2nccs2)cc1)C(c1ccccc1)c1ccccc1
[2]
  outcome: inactive
[1]
  Potency: 20.8 µM (active)

## CC1(C)CCC(C)(C)c2cc(C3(c4ccc(C(=O)O)cc4)OCCO3)ccc21
[2]
  outcome: inactive

## CCc1c(-c2ccccc2)c(-c2ccccc2)nn1-c1ccccc1-c1cccc(OCC(=O)O)c1
[2]
  outcome: inactive

## CCCCCCOc1cc2c(cc1N(C)c1ncc(C(=O)O)cn1)C(C)(C)CCC2(C)C
[2]
  outcome: inactive
[1]
  Potency: 20.8 µM (active)

## Nc1ncnc2c([C@@H]3N[C@H](CO)[C@@H](O)[C@H]3O)c[nH]c12
[2]
  outcome: inactive

## O=C(N/N=C/c1ccc(O)c(O)c1)c1cc2ccccc2cc1O
[2]
  outcome: inactive
[1]
  Potency: 6.18 µM (active)

## O=C1OCc2cc3cccc(O[C@@H]4O[C@H](CO)[C@@H](O)[C@H](O)[C@H]4O)c3c(O)c21
[1]
  Potency: inactive

## CC1=C(C(=O)OCc2ccccc2)C(c2ccc(-c3ccccc3)cc2)NC(=O)N1CCCCCC(=O)O (configuration not stated)
[2]
  outcome: inactive
[1]
  Potency: 23.4 µM (active)

— PubChem BioAssay (NCATS)
